Experiment [1] addresses ATP-dependent 6-phosphofructokinase (Trypanosoma brucei brucei) (UniProt O15648). Put plainly: qHTS Assay to Find Inhibitors of T. brucei phosphofructokinase: hit validation (AID 492961).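 Also: luminescence reports ADP formed as PFK phosphorylates fructose-6-phosphate with ATP.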 The conditions noted are these: T. brucei PFK, ADP-Glo luminescence; series mostly up to 51.4 µM. In outline: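 Reaction: 0.1 M triethanolamine pH 8.0, 5 mM MgCl2, F6P 0.5 mM, ATP 0.1 mM, PFK 1.25 nM, 45 min RT. Read-out: ADP-Glo luminescence. Analysis: concentration-response fits, classed by r2 and efficacy.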
Background: In qHTS, concentration-response curves come from the screen itself.

For experiment [2], the target named is Ubiquitin carboxyl-terminal hydrolase 1 (Homo sapiens) (UniProt O94782). Description: Inhibitors of USP1/UAF1: Pilot qHTS (AID 504865).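 Also: rhodamine fluorescence freed from ubiquitin-rhodamine substrate followed over time; top concentration of the series differs between compounds; nearly all actives have a fitted effect of over 35% in size.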 To be noted: purified USP1/UAF1, Ub-rhodamine cleavage fluorescence; series mostly up to 114 µM. In outline:
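USP1/UAF1 complex (1nM) preincubated with compound 15 min at room temperature, then Ub-Rho substrate (150nM final) added. Fluorescence read kinetically at 480/540 nm, 6 reads every 60 seconds. Buffer: 50mM HEPES pH 7.8, 0.5mM EDTA, 0.1 mg/ml BSA, 1mM TCEP, 0.01% Tween-20.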

Experiment [3] has as its target Estrogen receptor (Homo sapiens) (UniProt P03372). Put plainly: qHTS assay for small molecule antagonists of estrogen receptor alpha signaling (AID 588513; active = well fitted curve in the direction sought with a large enough effect in the signal ratio, with a control signal flat, not every such curve was filed as active; the % refers to the signal ratio). The conditions noted are these: ER-alpha-UAS-bla HEK293, beta-lactamase ratio, antagonist mode; series mostly up to 76.9 µM. Summed up: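 ER-alpha-UAS-bla GripTite HEK 293 cells in medium with 2% charcoal/dextran-treated FBS were preincubated 4 h at 37 C, dosed with compound (1:2 titration), stimulated with 0.5nM 17-beta-estradiol for 18 h, then read by CCF4 beta-lactamase fluorescence.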

The target in experiment [4] is DNA dC->dU-editing enzyme APOBEC-3G (Homo sapiens) (UniProt Q9HC16). Put plainly: qHTS for inhibitors of Vif-A3G interactions: Validation (AID 588379). The conditions noted are these: Vif-A3G protein interaction assay; series mostly up to 46.1 µM. In outline: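 HeLa cells stably expressing Vif and A3G-eYFP, 700 cells/well, incubated overnight at 37 deg C, then exposed to compound overnight at 37 deg C. Inhibition of Vif-mediated degradation read as increased yellow fluorescence (Ex 488/Em 500-530) by laser-scanning cytometry.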
Sequence of DNA dC->dU-editing enzyme APOBEC-3G (Homo sapiens) (Q9HC16 whole entry, looked up): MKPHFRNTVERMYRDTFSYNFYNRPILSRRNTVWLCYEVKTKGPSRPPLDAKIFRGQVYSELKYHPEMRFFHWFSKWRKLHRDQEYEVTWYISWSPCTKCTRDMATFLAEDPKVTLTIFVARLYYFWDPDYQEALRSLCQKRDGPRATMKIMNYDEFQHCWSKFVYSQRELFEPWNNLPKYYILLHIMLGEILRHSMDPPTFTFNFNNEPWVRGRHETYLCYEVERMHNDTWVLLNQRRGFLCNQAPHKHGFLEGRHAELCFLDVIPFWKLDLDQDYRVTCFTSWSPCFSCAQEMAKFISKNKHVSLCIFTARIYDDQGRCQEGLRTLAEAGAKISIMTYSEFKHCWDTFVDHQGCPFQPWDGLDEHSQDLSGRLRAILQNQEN

The results in this text go back to PubChem BioAssay (NCATS).

Records with an inconclusive call do not appear. A call without a number means that no potency is given here. The source made the active and inactive calls. Unless noted, calls follow the shape of the dose curve; as a rule, active = well fitted curve in the direction sought with a large enough effect; inconclusive = small, poorly fitted or top-dose-only effect, or another doubt; inactive = no such curve, though single readings can be large; an effect the other way counts as inactive or inconclusive.

Sequence of Estrogen receptor (Homo sapiens) (P03372 whole entry, looked up): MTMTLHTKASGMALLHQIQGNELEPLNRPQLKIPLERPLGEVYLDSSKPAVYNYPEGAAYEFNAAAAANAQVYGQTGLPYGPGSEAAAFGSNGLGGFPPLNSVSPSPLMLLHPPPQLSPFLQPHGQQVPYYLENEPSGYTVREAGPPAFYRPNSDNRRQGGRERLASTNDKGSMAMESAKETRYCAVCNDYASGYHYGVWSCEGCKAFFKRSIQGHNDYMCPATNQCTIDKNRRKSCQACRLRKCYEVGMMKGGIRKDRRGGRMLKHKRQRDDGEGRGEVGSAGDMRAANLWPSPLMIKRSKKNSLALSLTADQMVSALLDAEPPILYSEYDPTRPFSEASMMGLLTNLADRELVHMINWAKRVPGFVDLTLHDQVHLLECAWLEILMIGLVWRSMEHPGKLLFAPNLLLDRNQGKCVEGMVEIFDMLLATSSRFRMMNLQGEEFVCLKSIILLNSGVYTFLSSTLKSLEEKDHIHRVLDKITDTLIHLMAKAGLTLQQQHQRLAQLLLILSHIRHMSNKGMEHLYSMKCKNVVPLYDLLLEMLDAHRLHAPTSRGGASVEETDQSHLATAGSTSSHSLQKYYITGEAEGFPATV
Sequence of ATP-dependent 6-phosphofructokinase (Trypanosoma brucei brucei) (O15648 whole entry, looked up): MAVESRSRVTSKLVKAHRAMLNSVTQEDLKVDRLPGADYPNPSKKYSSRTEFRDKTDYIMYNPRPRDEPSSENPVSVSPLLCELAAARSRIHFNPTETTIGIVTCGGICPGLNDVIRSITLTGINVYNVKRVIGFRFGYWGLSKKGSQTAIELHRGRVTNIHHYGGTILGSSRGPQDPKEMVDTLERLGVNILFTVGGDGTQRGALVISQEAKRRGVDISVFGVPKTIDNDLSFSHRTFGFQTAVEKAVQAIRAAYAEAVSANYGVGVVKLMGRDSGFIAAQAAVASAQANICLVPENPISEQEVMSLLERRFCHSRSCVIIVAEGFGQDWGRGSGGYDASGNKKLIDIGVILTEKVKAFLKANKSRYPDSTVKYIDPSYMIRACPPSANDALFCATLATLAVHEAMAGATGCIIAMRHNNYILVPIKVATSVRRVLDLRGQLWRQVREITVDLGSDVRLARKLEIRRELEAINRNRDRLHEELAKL
Sequence of Ubiquitin carboxyl-terminal hydrolase 1 (Homo sapiens) (O94782 whole entry, looked up): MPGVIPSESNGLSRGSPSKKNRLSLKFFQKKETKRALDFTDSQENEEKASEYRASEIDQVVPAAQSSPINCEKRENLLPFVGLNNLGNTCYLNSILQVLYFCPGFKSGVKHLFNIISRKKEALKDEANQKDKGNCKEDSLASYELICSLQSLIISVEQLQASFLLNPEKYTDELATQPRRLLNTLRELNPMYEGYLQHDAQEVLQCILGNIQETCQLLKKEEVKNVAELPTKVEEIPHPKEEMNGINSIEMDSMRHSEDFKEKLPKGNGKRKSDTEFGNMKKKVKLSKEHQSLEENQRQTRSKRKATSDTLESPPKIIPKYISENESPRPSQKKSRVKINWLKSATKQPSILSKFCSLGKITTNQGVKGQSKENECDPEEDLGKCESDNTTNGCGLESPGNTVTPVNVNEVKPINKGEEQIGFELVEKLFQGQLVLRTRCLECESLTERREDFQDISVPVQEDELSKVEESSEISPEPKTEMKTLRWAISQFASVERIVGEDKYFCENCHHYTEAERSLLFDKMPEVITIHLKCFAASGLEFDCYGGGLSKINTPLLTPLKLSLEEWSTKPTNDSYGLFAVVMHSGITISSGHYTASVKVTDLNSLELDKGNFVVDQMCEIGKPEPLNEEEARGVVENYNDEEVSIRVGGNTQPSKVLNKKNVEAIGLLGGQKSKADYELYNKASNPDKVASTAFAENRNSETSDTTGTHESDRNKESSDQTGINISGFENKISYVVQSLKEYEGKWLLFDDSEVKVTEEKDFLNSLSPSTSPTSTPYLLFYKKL

Turning to `COc1ccc(Cc2cnc(N)nc2N)cc1OC`, in experiment [1], the molecule was called inactive. Moreover, the Potency result in experiment [2] is “inactive”.

Take `CNc1c2c(nn1C)CCCC2`: in experiment [1], the molecule was called inactive. The Potency entry in experiment [2] was “inactive”.

For `CN1C[C@@H]2C[C@H]1CN2c1cc2c(cc1F)c(=O)c(C(=O)O)cn2C1CC1`, in experiment [1], the result was inactive. Besides, in experiment [2], the Potency result was “inactive”.

Regarding `O=C(O)c1cc(=O)c2ccccc2o1`, the molecule was called inactive in experiment [1]. Also, the Potency result in experiment [2] was “inactive”.

Take `CCOc1ccc(C(=O)OCCN(CC)CC)cc1`: the outcome in experiment [1] was inactive. In addition, the Potency entry in experiment [2] was “inactive”.

Regarding `Cc1cc(C)c(NC(=O)CN(CC(=O)O)CC(=O)O)c(C)c1Br`, the molecule was called inactive in experiment [1]. Moreover, the Potency result in experiment [2] was “inactive”.

For `CC(C)c1cc2c(cc1S(=O)(=O)O)[C@@]1(C)CCC[C@@](C)(C(=O)O)[C@@H]1CC2`, in experiment [1], the result was inactive. Also, the Potency entry in experiment [2] is “inactive”.

For `CC(=O)OC[C@H]1O[C@@](COC(C)=O)(O[C@H]2O[C@H](COC(C)=O)[C@@H](OC(C)=O)[C@H](OC(C)=O)[C@H]2OC(C)=O)[C@@H](OC(C)=O)[C@@H]1OC(C)=O`, the outcome in experiment [1] was inactive. Further, in experiment [2], the Potency entry was “inactive”.

For `CC(=O)Oc1cccc(C)c1`, in experiment [1], the result was inactive. Also, the Potency entry in experiment [2] is “inactive”.

Regarding `Cc1c(NC(C)C)c(=O)n(-c2ccccc2)n1C`, the outcome in experiment [1] was inactive. The Potency entry in experiment [2] is “inactive”.

For the molecule `CCN1CC(CCN2CCOCC2)C(c2ccccc2)(c2ccccc2)C1=O` (configuration not stated), in experiment [1], the result was inactive. In addition, in experiment [2], the Potency result is “inactive”.

`CCOC(N)=O`: the result in experiment [1] was inactive. Further, the Potency entry in experiment [2] was “inactive”.

On to `CC(C)C[C@@H](N)C(=O)O`, for which the result in experiment [1] was inactive. In addition, the Potency entry in experiment [2] was “inactive”.

For `C=CCSCC1Nc2cc(Cl)c(S(N)(=O)=O)cc2S(=O)(=O)N1` (configuration not stated), the molecule was classed as inactive in experiment [1]. Besides, in experiment [2], the Potency entry was “inactive”.

As to `NC(=O)CC[C@@H](N)C(=O)O`, the result in experiment [1] was inactive. In addition, in experiment [2], the Potency result is “inactive”.

In the case of `Cc1ccsc1C(=CCCN1CCC[C@@H](C(=O)O)C1)c1sccc1C`, the call in experiment [1] was inactive. For the same molecule, in experiment [2], the Potency result was “inactive”.

With `Cc1cc(O)cc(C)c1Cl`, the outcome in experiment [1] was inactive. The Potency result in experiment [2] is “inactive”.

As for `CC(=O)N(CC(O)CO)c1c(I)c(C(=O)NCC(O)CO)c(I)c(C(=O)NCC(O)CO)c1I` (configuration not stated), the molecule was classed as inactive in experiment [1]. Besides, the Potency entry in experiment [2] was “inactive”.

For the molecule `CC(O)CCCCn1c(=O)c2c(ncn2C)n(C)c1=O` (configuration not stated), in experiment [1], the result was inactive. Moreover, the Potency entry in experiment [2] was “inactive”.

On to `OC[C@@H](O)[C@@H](O)[C@H](O)[C@H](O)CO`, for which, in experiment [1], the molecule was classed as inactive. Moreover, in experiment [2], the Potency result is “inactive”.

Take `COc1ccc(NS(=O)(=O)c2ccc(N)cc2)nn1`: the result in experiment [1] was inactive. In addition, in experiment [2], the Potency entry was “inactive”.

For the molecule `O=C(O)CCC(=O)O`, the outcome in experiment [1] was inactive. For the same molecule, the Potency result in experiment [2] was “inactive”.

Take `Cc1c(I)c(=O)n(-c2ccccc2)n1C`: the molecule was called inactive in experiment [1]. In addition, the Potency entry in experiment [2] is “inactive”.

On to `Cc1cc(=O)[nH]c(=S)[nH]1`, for which the molecule was classed as inactive in experiment [1] and in experiment [3]. In addition, the Potency entry in experiment [2] was “inactive”.

Regarding `CCN(CC)CCc1nc(-c2ccccc2)no1`, the molecule was classed as inactive in experiment [1]. The Potency entry in experiment [2] is “inactive”.

Consider `NS(=O)(=O)c1cc(-c2nn[nH]n2)c(NCc2cccs2)cc1Cl`, for which, in experiment [1], the outcome was inactive. Also, the Potency entry in experiment [2] is “inactive”.

Consider `CC(C(=O)O)c1ccc2c(c1)Cc1cccnc1O2` (configuration not stated), for which the outcome in experiment [1] was inactive. Further, in experiment [2], the Potency result was “inactive”.

Turning to `CC(=O)Nc1ccccc1`, the result in experiment [1] and in experiment [3] was inactive. In experiment [2], the Potency result is “inactive”.

Turning to `CCS(=O)(=O)CCn1c([N+](=O)[O-])cnc1C`, the call in experiment [1] was inactive. Further, the Potency result in experiment [2] is “inactive”.

As for `FC(F)(F)C(Cl)Br` (configuration not stated), the molecule was called inactive in experiment [1] and in experiment [3]. The Potency result in experiment [2] is “inactive”.

On to `CCN(CC)S(=O)(=O)c1ccc(C(=O)O)cc1`, for which the molecule was called inactive in experiment [1]. Further, the Potency entry in experiment [2] is “inactive”.

As to `Cc1ncc(CO)c(CN)c1O`, the call in experiment [1] was inactive. Further, the Potency result in experiment [2] was “inactive”.

Regarding `Cc1ccc(S(=O)(=O)NC(=O)NC2CCCCC2)cc1`, the call in experiment [1] was inactive. Besides, the Potency entry in experiment [2] was “inactive”.

With `O=C(O)Cc1cn(-c2ccccc2)nc1-c1ccc(Cl)cc1`, the call in experiment [1] was inactive. For the same molecule, the Potency entry in experiment [2] was “inactive”.

In the case of `CN/C(=C\[N+](=O)[O-])NCCSCc1csc(CN(C)C)n1`, the result in experiment [1] was inactive. For the same molecule, the Potency entry in experiment [2] is “inactive”.

For `O=C(O)Cc1ccc(CCNS(=O)(=O)c2ccc(Cl)cc2)cc1`, the molecule was called inactive in experiment [1]. The Potency entry in experiment [2] is “inactive”.

Consider `C[C@@H](N)C(=O)O`, for which the molecule was called inactive in experiment [1] and in experiment [4]. Also, the Potency result in experiment [2] was “inactive”.

For `CC(=O)NCc1c(I)c(NC(C)=O)c(I)c(C(=O)O)c1I`, in experiment [1], the molecule was classed as inactive. Also, the Potency entry in experiment [2] is “inactive”.

With `Cc1onc(-c2ccccc2)c1-c1ccc(S(N)(=O)=O)cc1`, the molecule was called inactive in experiment [1]. Besides, in experiment [2], the Potency result was “inactive”.

Turning to `CNCc1ccccc1`, in experiment [1], the result was inactive. Further, the Potency result in experiment [2] is “inactive”.

With `C[N+](C)(C)CC[N+]1(C)Cc2c(Cl)c(Cl)c(Cl)c(Cl)c2C1`, the molecule was classed as inactive in experiment [1] and in experiment [4]. Also, in experiment [2], the Potency result is “inactive”.

As to `CC[N+](C)(CC)CCOC(=O)C1c2ccccc2Oc2ccccc21`, in experiment [1], the molecule was classed as inactive. Also, the Potency entry in experiment [2] is “inactive”.

Consider `O=C(O)c1ccc(OCCCOc2ccc(C(=O)O)cc2)cc1`, for which the molecule was classed as inactive in experiment [1]. In addition, the Potency result in experiment [2] is “inactive”.

On to `NNC(=O)CP(=O)(c1ccccc1)c1ccccc1`, for which the molecule was classed as inactive in experiment [1]. Also, the Potency result in experiment [2] was “inactive”.

With `NCC1CCC(C(=O)Oc2ccc(CCC(=O)O)cc2)CC1` (configuration not stated), the outcome in experiment [1] was inactive. For the same molecule, the Potency result in experiment [2] is “inactive”.

For `CCc1cccc(CC)c1NC(=O)CN(CC(=O)O)CC(=O)O`, the result in experiment [1] was inactive. In addition, the Potency entry in experiment [2] is “inactive”.

As for `Cc1ccc(C(C)C)c(O)c1`, the call in experiment [1] and in experiment [3] was inactive. The Potency result in experiment [2] is “inactive”.

Turning to `CCCCCCCCCCCCCCCCCCO`, the result in experiment [1] and in experiment [3] was inactive. Besides, in experiment [2], the Potency entry was “inactive”.

For the molecule `O=C(O)CNC(=O)c1ccccc1I`, in experiment [1], the result was inactive. For the same molecule, the Potency entry in experiment [2] is “inactive”.

With `c1ccc2[nH]ccc2c1`, the molecule was classed as inactive in experiment [1]. Also, the Potency entry in experiment [2] was “inactive”.

Turning to `O=C1c2cccc(O)c2C(=O)c2c(O)cccc21`, the molecule was called inactive in experiment [1]. Besides, the Potency entry in experiment [2] was “inactive”.

In the case of `O=C(OOC(=O)c1ccccc1)c1ccccc1`, the outcome in experiment [1] and in experiment [3] was inactive. Moreover, the Potency result in experiment [2] is “inactive”.

As to `NC(=O)c1ccc([N+](=O)[O-])cc1Cl`, the result in experiment [1] was inactive. Moreover, in experiment [2], the Potency entry was “inactive”.

On to `CC(=O)Nc1cccc(O)c1`, for which the molecule was called inactive in experiment [1] and in experiment [3]. Further, the Potency result in experiment [2] is “inactive”.

As to `CN1CCN(C(=O)C2CCCCC2)CC1`, in experiment [1], the outcome was inactive. Moreover, in experiment [2], the Potency result is “inactive”.

Consider `NC(=O)CCCCC1CCSS1` (configuration not stated), for which the call in experiment [1] was inactive. Further, the Potency entry in experiment [2] was “inactive”.

On to `CN(C(=O)c1c(O)c2ccccc2n(C)c1=O)c1ccccc1`, for which the outcome in experiment [1] and in experiment [4] was inactive. Also, the Potency result in experiment [2] is “inactive”.

Take `O=C1c2ccccc2S(=O)(=O)N1CCCCN1CCN(c2ncccn2)CC1`: the outcome in experiment [1] and in experiment [4] was inactive. Further, in experiment [2], the Potency entry is “inactive”.
